From PubChem BioAssay (EPA / NIEHS)
Activity calls are given as the source filed them. The calls were made as follows: active = hit-call score of the fitted dose curve at least 0.9, where 1 is the maximum; inactive = score below 0.9.

Experiments:
Conditions in all cases: mRNA level, 48 h; actives raise or lower the signal
[1] = read-out: Fatty acid synthase (Homo sapiens) (UniProt P49327); test: LTEA_HepaRG_FASN: Life Technologies and Expression Analysis (LTEA) Assay for Fatty Acid Synthase (FASN) using HepaRG (AID 2283448)
Procedure, shortened: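 HepaRG, 48 h exposure, 8-pt half-log series top 100 uM, 0.5% DMSO vehicle, duplicates. Readout: FASN transcript by Fluidigm qRT-PCR; housekeeping-normalized; bidirectional curve fit vs DMSO baseline.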

[2] = read-out: Cyclin D2 (CCND2), CCND2 (gene 894); test: LTEA_HepaRG_CCND2: Life Technologies and Expression Analysis (LTEA) Assay for Cyclin D2 (CCND2) using HepaRG (AID 2283449)
Procedure, shortened: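 CCND2 transcript levels, quantified by qRT-PCR and normalised to three housekeeping genes, were fitted bidirectionally against 0.5% DMSO. HepaRG cultures were dosed 48 h in duplicate with an 8-point half-log series up to 100 uM.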

[3] = read-out: Cyclin Dependent Kinase Inhibitor 1A (CDKN1A), CDKN1A (gene 1026); test: LTEA_HepaRG_CDKN1A: Life Technologies and Expression Analysis (LTEA) Assay for Cyclin Dependent Kinase Inhibitor 1A (CDKN1A) using HepaRG (AID 2283450)
Procedure, shortened: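 Differentiated HepaRG cells in serum-free induction medium, exposed 48 h in duplicate to eight half-log concentrations up to 100 uM in 0.5% DMSO. mRNA measured by TaqMan qRT-PCR, normalized to ACTB, GAPDH, POLR2A; bidirectional fit versus DMSO.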

[4] = read-out: Cyclin D1 (CCND1), CCND1 (gene 595); test: LTEA_HepaRG_CCND1: Life Technologies and Expression Analysis (LTEA) Assay for Cyclin D1 (CCND1) using HepaRG (AID 2283451)
Procedure, shortened: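 Differentiated HepaRG cells exposed 48 h in serum-free induction medium to eight half-log concentrations from 100 uM top, 0.5% DMSO, duplicates. CCND1 mRNA measured by Fluidigm TaqMan qRT-PCR, normalised to ACTB, GAPDH, POLR2A; bidirectional fit.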

[5] = read-out: catalase (CAT), CAT (gene 847); test: LTEA_HepaRG_CAT: Life Technologies and Expression Analysis (LTEA) Assay for catalase (CAT) using HepaRG (AID 2283452)
Procedure, shortened: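 Expression of CAT was quantified by TaqMan qRT-PCR with ACTB/GAPDH/POLR2A normalization after 48 h chemical exposure of HepaRG. Eight-point half-log series, top 100 uM, in 0.5% DMSO; gain or loss fitted against vehicle.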

[6] = read-out: flavin-containing dimethylaniline monooxygenases 3 (FMO3), FMO3 (gene 2328); test: LTEA_HepaRG_FMO3: Life Technologies and Expression Analysis (LTEA) Assay for flavin-containing dimethylaniline monooxygenases 3 (FMO3) using HepaRG (AID 2283453)
Procedure, shortened: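 Eight-point concentration-response in serum-free HepaRG cultures (top 100 uM, 0.5% DMSO, 48 h). Read-out: FMO3 mRNA level normalized to three endogenous control genes, fitted bidirectionally versus vehicle.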

[7] = read-out: Cytochrome P450 (CYP1A1), CYP1A1 (gene 1543); test: LTEA_HepaRG_CYP1A1: Life Technologies and Expression Analysis (LTEA) Assay for Cytochrome P450 (CYP1A1) using HepaRG (AID 2283454)
Procedure, shortened: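 Differentiated human HepaRG cells, after 48 h plating, exposed in duplicate for 48 h in serum-free induction medium to 8 half-log concentrations up to 100 uM in 0.5% DMSO. CYP1A1 mRNA by qRT-PCR, normalized to ACTB/GAPDH/POLR2A; bidirectional fit versus DMSO.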

[8] = read-out: Forkhead box O1 (FOXO1), FOXO1 (gene 2308); test: LTEA_HepaRG_FOXO1: Life Technologies and Expression Analysis (LTEA) Assay for Forkhead box O1 (FOXO1) using HepaRG (AID 2283456)
Procedure, shortened: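 FOXO1 transcript quantified by qRT-PCR after 48 h chemical exposure (top 100 uM, half-log steps, 0.5% DMSO) of HepaRG cells, housekeeping-normalized (ACTB/GAPDH/POLR2A). Changes fitted in both directions relative to vehicle.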

[9] = read-out: growth arrest and DNA damage 45 (GADD45A), GADD45A (gene 1647); test: LTEA_HepaRG_GADD45A: Life Technologies and Expression Analysis (LTEA) Assay for growth arrest and DNA damage 45 (GADD45A) using HepaRG (AID 2283458)
Procedure, shortened: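 HepaRG, 48 h exposure, 8 conc. (top 100 uM, half-log steps), 0.5% DMSO vehicle, duplicates. Read-out: qRT-PCR mRNA level, housekeeping-normalized (ACTB/GAPDH/POLR2A). Curves fit bidirectionally vs DMSO baseline.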

[10] = read-out: Forkhead box O3 (FOXO3), FOXO3 (gene 2309); test: LTEA_HepaRG_FOXO3: Life Technologies and Expression Analysis (LTEA) Assay for Forkhead box O3 (FOXO3) using HepaRG (AID 2283459)
Procedure, shortened: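 FOXO3 transcript measured by qRT-PCR (normalized to ACTB, GAPDH, POLR2A) after 48 h exposure of HepaRG cells in serum-free induction medium. Duplicates, eight half-log concentrations up to 100 uM, 0.5% DMSO; gain or loss fitted against DMSO.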

[11] = read-out: ABC Transporter (ABCB1), ABCB1 (gene 5243); test: LTEA_HepaRG_ABCB1: Life Technologies and Expression Analysis (LTEA) Assay for ABC Transporter (ABCB1) using HepaRG (AID 2283460)
Procedure, shortened: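 ABCB1 transcript level measured by TaqMan qRT-PCR against three housekeeping genes after 48 h chemical exposure of differentiated HepaRG cells. Top concentration 100 uM, half-log steps, eight points, 0.5% DMSO vehicle; bidirectional fit relative to DMSO.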

[12] = read-out: growth arrest and DNA damage 45 (GADD45B), GADD45B (gene 4616); test: LTEA_HepaRG_GADD45B: Life Technologies and Expression Analysis (LTEA) Assay for growth arrest and DNA damage 45 (GADD45B) using HepaRG (AID 2283461)
Procedure, shortened: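 Differentiated human HepaRG cells in serum-free induction medium exposed 48 h in duplicate to eight concentrations, top 100 uM, half-log steps, 0.5% DMSO. GADD45B mRNA by TaqMan qRT-PCR, normalized to ACTB, GAPDH, POLR2A; bidirectional fit versus DMSO.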

[13] = read-out: ABC Transporter (ABCC3), ABCC3 (gene 8714); test: LTEA_HepaRG_ABCC3: Life Technologies and Expression Analysis (LTEA) Assay for ABC Transporter (ABCC3) using HepaRG (AID 2283462)
Procedure, shortened: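 Differentiated human HepaRG cells exposed 48 h in serum-free induction medium, 0.5% DMSO vehicle, 8-point half-log series to 100 uM in duplicate. ABCC3 mRNA by qRT-PCR, normalised to ACTB, GAPDH, POLR2A; bidirectional fit vs DMSO.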

[14] = read-out: ABC Transporter (ABCB11), ABCB11 (gene 8647); test: LTEA_HepaRG_ABCB11: Life Technologies and Expression Analysis (LTEA) Assay for ABC Transporter (ABCB11) using HepaRG (AID 2283463)
Procedure, shortened: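 ABCB11 transcript levels quantified by TaqMan qRT-PCR against three housekeeping genes after 48 h chemical exposure of HepaRG cultures. Concentrations up to 100 uM in half-log steps, 0.5% DMSO vehicle; both induction and suppression scored.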

[15] = read-out: ABC Transporter (ABCC2), ABCC2 (gene 1244); test: LTEA_HepaRG_ABCC2: Life Technologies and Expression Analysis (LTEA) Assay for ABC Transporter (ABCC2) using HepaRG (AID 2283464)
Procedure, shortened: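 Differentiated HepaRG cells in serum-free induction medium exposed 48 h to eight half-log concentrations up to 100 uM, 0.5% DMSO, in duplicate. ABCC2 mRNA measured by qRT-PCR (TaqMan, Fluidigm), normalized to ACTB, GAPDH and POLR2A. Fitted in both directions against DMSO.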

[16] = read-out: Broad substrate specificity ATP-binding cassette transporter ABCG2 (Homo sapiens) (UniProt Q9UNQ0); test: LTEA_HepaRG_ABCG2: Life Technologies and Expression Analysis (LTEA) Assay for ABC Transporter (ABCG2) using HepaRG (AID 2283465)
Procedure, shortened: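 ABCG2 transcript was quantified by TaqMan qRT-PCR against three housekeeping genes in HepaRG cells. Cells were treated in duplicate for 48 h across an 8-point half-log series up to 100 uM, with 0.5% DMSO vehicle. Gain or loss versus DMSO was fit.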

[17] = read-out: ATP-citrate lyase (ACLY), ACLY (gene 47); test: LTEA_HepaRG_ACLY: Life Technologies and Expression Analysis (LTEA) Assay for ATP-citrate lyase (ACLY) using HepaRG (AID 2283466)
Procedure, shortened: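 ACLY mRNA quantified by qRT-PCR on Fluidigm arrays against three housekeeping genes, after 48 h chemical treatment of HepaRG cells (top concentration 100 uM, half-log steps, 0.5% DMSO vehicle). Up- or down-regulation fitted relative to DMSO.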

[18] = read-out: Peroxisomal acyl-coenzyme A oxidase 1 (ACOX1) gene, ACOX1 (gene 51); test: LTEA_HepaRG_ACOX1: Life Technologies and Expression Analysis (LTEA) Assay for Peroxisomal acyl-coenzyme A oxidase 1 (ACOX1) gene using HepaRG (AID 2283467)
Procedure, shortened: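 ACOX1 transcript levels were quantified by TaqMan qRT-PCR against three housekeeping genes after 48 h chemical exposure of differentiated human HepaRG cells. Exposure used eight half-log steps topping at 100 uM, 0.5% DMSO vehicle, in duplicate. Bidirectional curve fits were made relative to DMSO.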

[19] = read-out: CFLAR gene, CFLAR (gene 8837); test: LTEA_HepaRG_CFLAR: Life Technologies and Expression Analysis (LTEA) Assay for CFLAR gene using HepaRG (AID 2283455)
Procedure, shortened: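 Transcript level by qRT-PCR (normalized to ACTB, GAPDH and POLR2A) after 48 h chemical exposure of HepaRG cells, top concentration 100 uM with half-log steps, 0.5% DMSO vehicle, duplicates; fitted bidirectionally against DMSO baseline.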

Measured: AC50

Broad substrate specificity ATP-binding cassette transporter ABCG2 (Homo sapiens), sequence (Q9UNQ0 whole entry, looked up): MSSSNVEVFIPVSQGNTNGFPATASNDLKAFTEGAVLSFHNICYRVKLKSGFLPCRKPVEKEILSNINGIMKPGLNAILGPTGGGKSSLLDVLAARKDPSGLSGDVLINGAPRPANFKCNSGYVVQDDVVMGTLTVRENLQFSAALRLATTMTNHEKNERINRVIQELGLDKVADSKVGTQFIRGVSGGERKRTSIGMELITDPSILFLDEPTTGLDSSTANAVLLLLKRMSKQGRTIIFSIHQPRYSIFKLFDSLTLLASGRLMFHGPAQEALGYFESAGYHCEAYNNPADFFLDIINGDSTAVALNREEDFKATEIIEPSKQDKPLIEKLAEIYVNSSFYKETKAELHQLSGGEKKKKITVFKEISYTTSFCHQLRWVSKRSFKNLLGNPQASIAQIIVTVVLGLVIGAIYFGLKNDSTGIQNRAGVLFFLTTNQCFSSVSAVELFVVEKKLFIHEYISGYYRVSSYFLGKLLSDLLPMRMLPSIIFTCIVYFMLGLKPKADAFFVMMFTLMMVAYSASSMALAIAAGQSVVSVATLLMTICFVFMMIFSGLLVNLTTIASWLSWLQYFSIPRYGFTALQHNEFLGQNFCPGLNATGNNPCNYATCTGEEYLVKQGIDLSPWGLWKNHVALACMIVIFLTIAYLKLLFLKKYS
Fatty acid synthase (Homo sapiens), sequence (P49327 whole entry, looked up): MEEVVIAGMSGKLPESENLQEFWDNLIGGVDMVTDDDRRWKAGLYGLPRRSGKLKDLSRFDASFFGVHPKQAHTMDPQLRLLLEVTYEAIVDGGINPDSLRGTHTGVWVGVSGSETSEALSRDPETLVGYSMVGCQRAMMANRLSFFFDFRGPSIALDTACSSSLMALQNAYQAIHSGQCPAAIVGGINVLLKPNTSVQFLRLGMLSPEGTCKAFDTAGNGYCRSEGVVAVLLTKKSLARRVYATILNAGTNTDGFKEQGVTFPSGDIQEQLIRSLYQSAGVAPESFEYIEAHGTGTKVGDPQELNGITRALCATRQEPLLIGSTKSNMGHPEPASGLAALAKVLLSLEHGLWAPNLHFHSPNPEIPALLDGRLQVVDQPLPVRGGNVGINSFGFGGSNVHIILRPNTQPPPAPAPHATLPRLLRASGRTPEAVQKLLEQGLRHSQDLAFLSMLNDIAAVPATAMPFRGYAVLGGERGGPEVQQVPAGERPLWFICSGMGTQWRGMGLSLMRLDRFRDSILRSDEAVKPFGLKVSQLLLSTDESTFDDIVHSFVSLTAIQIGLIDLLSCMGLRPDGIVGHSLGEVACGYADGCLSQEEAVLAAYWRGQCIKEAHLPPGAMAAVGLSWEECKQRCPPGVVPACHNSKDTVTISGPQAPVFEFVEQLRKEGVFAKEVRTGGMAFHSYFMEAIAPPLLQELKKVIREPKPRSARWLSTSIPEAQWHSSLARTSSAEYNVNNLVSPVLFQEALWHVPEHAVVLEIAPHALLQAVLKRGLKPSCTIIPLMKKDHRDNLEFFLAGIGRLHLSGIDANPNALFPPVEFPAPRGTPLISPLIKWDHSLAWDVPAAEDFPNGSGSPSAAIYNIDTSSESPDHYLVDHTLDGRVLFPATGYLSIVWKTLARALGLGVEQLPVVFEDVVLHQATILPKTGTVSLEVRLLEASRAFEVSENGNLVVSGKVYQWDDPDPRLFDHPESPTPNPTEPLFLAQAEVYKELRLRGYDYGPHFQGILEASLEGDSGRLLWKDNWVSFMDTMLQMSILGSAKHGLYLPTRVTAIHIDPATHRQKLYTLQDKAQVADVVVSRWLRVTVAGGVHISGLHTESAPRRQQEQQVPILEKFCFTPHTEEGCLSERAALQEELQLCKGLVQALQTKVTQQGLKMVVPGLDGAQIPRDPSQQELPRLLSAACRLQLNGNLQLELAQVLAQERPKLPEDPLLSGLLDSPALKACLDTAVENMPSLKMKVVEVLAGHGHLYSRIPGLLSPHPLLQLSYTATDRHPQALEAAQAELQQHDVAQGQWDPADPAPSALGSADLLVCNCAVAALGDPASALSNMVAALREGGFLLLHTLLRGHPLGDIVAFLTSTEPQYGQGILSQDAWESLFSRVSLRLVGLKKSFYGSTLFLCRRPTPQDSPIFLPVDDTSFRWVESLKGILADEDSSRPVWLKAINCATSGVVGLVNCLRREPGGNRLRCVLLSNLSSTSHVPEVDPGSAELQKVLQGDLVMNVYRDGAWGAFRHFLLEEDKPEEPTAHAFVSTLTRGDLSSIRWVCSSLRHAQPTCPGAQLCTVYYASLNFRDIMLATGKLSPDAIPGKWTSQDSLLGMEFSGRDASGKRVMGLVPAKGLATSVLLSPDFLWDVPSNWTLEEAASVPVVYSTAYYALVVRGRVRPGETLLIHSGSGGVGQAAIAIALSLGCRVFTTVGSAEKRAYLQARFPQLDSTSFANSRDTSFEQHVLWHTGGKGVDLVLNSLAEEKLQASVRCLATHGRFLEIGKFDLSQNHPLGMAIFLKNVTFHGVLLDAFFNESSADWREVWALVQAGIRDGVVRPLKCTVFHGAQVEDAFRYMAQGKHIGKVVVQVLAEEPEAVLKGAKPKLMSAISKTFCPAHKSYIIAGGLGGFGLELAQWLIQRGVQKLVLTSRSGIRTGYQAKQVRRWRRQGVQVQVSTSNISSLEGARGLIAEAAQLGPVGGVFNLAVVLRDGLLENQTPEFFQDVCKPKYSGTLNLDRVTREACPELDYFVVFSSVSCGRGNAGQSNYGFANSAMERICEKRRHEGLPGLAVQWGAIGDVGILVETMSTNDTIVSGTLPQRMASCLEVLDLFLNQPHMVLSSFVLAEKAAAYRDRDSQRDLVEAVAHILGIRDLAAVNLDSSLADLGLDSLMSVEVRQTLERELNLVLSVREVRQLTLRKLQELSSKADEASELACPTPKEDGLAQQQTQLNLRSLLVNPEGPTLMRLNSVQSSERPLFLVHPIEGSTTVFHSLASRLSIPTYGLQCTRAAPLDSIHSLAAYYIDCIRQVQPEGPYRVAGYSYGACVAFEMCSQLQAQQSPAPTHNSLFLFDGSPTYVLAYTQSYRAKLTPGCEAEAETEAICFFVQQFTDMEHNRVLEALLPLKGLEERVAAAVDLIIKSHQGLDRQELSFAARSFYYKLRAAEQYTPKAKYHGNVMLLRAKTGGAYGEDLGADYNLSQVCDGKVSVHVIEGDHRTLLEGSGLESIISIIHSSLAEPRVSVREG

OC[C@@H](O)[C@@H](O)[C@H](O)[C@H](O)CO
not listed: [19]
inactive: all other assays above

CC=Cc1ccc(O)c(OC)c1
active: [7] 50 µM
not listed: [5]
inactive: all other assays above
